The record followed here is PubChem BioAssay AID1986 (Sanford-Burnham Center for Chemical Genomics, 2009).

This assay is described as follows: cell-free HIV fusion peptide-binding blockers – biochemical, uHTS, fluorescence dequenching, primary screen (AID 1986). The conditions noted are these: 30 min, stronger effect = higher value.
Setting [1] is: measured here: repeat confirmation average inhibition, at 18.6 µM.

In all, about 290,000 compounds went through this assay and about 890 (0.31%) were called active. Rule as the data show it: active = inhibition mostly above about 52% (no sharp cut-off); inactive = mostly below about 76%. This excerpt belongs to a sample that is enriched for actives.

Turning to `CC(C)(C)c1ccc(C(=O)Nc2cccc3ncccc23)cc1`, the inhibition (at 20 µM) was 62% (active) and the inhibition under setting [1] was found to be 65.1%.

With `COc1ccccc1C(=O)C1CCCN(C(=O)c2cnn(C(C)C)c2)C1` (stereo not drawn), the inhibition (at 20 µM) is -0.2% (inactive).

Consider `O=C(Oc1cccc(-n2cnnn2)c1)c1ccco1`, for which, for the setting “at 20 µM”, the inhibition was 12% (inactive).

Take `Cc1cccc(Nc2nc(C)cc(C)n2)c1`: the inhibition (at 20 µM) was 1.1% (inactive).

In the case of `CCC12CN3CCN(CC(C3)/C1=N\NC(=O)c1ccc(F)cc1)C2`, the inhibition (at 20 µM) was 0.1% (inactive).

As to `CCCCc1ccc(-c2csc(/C(C#N)=C/c3ccco3)n2)cc1`, the inhibition (at 20 µM) is 49.9% (inactive).

Regarding `COc1ccc(CC(=O)N/N=C/c2ccc(-c3cccc(C(=O)O)c3)o2)cc1OC`, the inhibition (at 20 µM) was 28.8% (inactive).

As to `Cc1cc(OCC(=O)NCc2cccnc2)c2c(C)c(Cc3ccccc3)c(=O)oc2c1`, for the setting “at 20 µM”, the inhibition is 1.1% (inactive).

In the case of `COc1ccc(NCC(=O)N/N=C(\C)c2cc3ccccc3o2)cc1`, the inhibition (at 20 µM) is -3.3% (inactive).

On to `CN(C)c1ccc(/C=C2\SC(=O)N(CC(O)Cn3c4ccccc4c4ccccc43)C2=O)cc1` (stereo not drawn), for which the inhibition (at 20 µM) is 120% (active).

Regarding `Cc1ccc(C)c(NC(=O)c2ccccc2NS(=O)(=O)c2cc([N+](=O)[O-])ccc2C)c1`, the inhibition (at 20 µM) was 47.1% (inactive).

Take `CCC1=NN2C(=N)/C(=C\c3cccn3-c3c(C)cccc3C)C(=O)N=C2S1`: the inhibition (at 20 µM) was 25.7% (inactive).

Take `CC(C)C1/C(=N/O)CC(c2ccccc2)NC1c1ccccc1` (stereo not drawn): for the setting “at 20 µM”, the inhibition was 0% (inactive).

Take `CC(C)N1CCc2c(sc(NC(=O)Cc3ccccc3)c2C#N)C1`: under “at 20 µM”, the inhibition was -0.4% (inactive).

In the case of `N#Cc1cccc(NC(=O)CSc2ccc3c4c(cccc24)C(=O)c2ccccc2-3)c1`, the inhibition (at 20 µM) is 74.2% (active).

In the case of `Cc1cccc2c(N=Nc3ccccc3)c(O)[nH]c12`, the inhibition (at 20 µM) is 52.7% (active) and the inhibition under setting [1] was determined as 60.4%.

In the case of `CC(=O)Nc1ccc2c(c1)nc(CCN1CCN(C)CC1)n2C`, the inhibition (at 20 µM) was -1.1% (inactive).

Regarding `CCC1(c2ccccc2)NC(=O)N(CC(=O)Nc2ccc(S(N)(=O)=O)cc2)C1=O` (stereo not drawn), for the setting “at 20 µM”, the inhibition was 1.2% (inactive).

`O=C1/C(=C/c2ccc(N3CCOCC3)o2)SC(=Nc2ccccc2)N1CCc1c[nH]c2ccccc12`: under “at 20 µM”, the inhibition is 37.2% (inactive).

As to `NC(=O)c1sc2nnc(-c3ccccc3)c(-c3ccccc3)c2c1N`, under “at 20 µM”, the inhibition was 1.6% (inactive).

`O=C1/C(=C/c2ccco2)Oc2c1ccc(O)c2CN1CCCCC1`: the inhibition (at 20 µM) was 58.1% (active).

Turning to `CC1=C(C(=O)Nc2ccccn2)C(c2ccccc2)n2ncnc2N1` (stereo not drawn), where the note is “at 20 µM”, the inhibition is -2.7% (inactive).

In the case of `O=C(O)CCCN1C(=O)/C(=C\C(Cl)=C\c2ccccc2)SC1=S`, the inhibition (at 20 µM) was 40.3% (inactive).

As for `COCCN1C(=O)N(c2cccc(C)c2)C(=O)C1CC(=O)Nc1cc(OC)cc(OC)c1` (stereo not drawn), the inhibition (at 20 µM) is 0.1% (inactive).

As to `COc1ccc(C(=O)c2cc3cccc(OC)c3o2)cc1`, for the setting “at 20 µM”, the inhibition is -1% (inactive).

Take `COc1ccc(Cc2noc(-c3ccccc3)n2)cc1OC`: under “at 20 µM”, the inhibition was 61.8% (active).

Regarding `O=C(Cc1ccc(Cl)cc1)Nc1cc(S(=O)(=O)N2CCOCC2)ccc1N1CCCC1`, the inhibition (at 20 µM) is 1.2% (inactive).

Turning to `COc1cc(/C=C2\C(=O)ON=C2c2ccccc2)cc(Cl)c1O`, under “at 20 µM”, the inhibition is 45.2% (inactive).

As to `CCOC(=O)N1CCc2c(sc3ncn(C)c(=O)c23)C1`, under “at 20 µM”, the inhibition is -2.6% (inactive).

`COc1ccc(/C=C2\SC(=N)N(c3nccs3)C2=O)cc1OC`: where the note is “at 20 µM”, the inhibition was 13.9% (inactive).

With `Cc1cc(/C=C2/C(=O)N(C)C(=S)N2C)ccc1N1CCCC1`, the inhibition (at 20 µM) was 54.2% (active).

As to `Cc1cc(NC(=O)CSCC(=O)N(c2cccc(Cl)c2)C(C(=O)NC2CCCCC2)c2ccc(O)c(O)c2)no1` (stereo not drawn), the inhibition (at 20 µM) was 11.2% (inactive).

In the case of `O=C(O)CN1C(=O)/C(=C\c2ccccc2OCc2ccc(F)cc2)SC1=S`, the inhibition is 60.3% (inactive) (at 20 µM) and 36.9% under setting [1].

For the compound `CC(=O)NN1C(=O)c2ccccc2NC1c1ccc(N(C)C)cc1` (stereo not drawn), the inhibition (at 20 µM) was -0.9% (inactive).

In the case of `Cc1[nH]c2ccccc2c1/C=C/c1cc[n+](C)cc1`, the inhibition (at 20 µM) is 144% (inactive).

On to `COCCN(CCOC)Cc1c(O)ccc2c1O/C(=C\c1ccc(C)o1)C2=O`, for which, where the note is “at 20 µM”, the inhibition was 27.4% (inactive).

For the compound `CN(C)c1ccc(/C=C2\CCCCC2=O)cc1`, where the note is “at 20 µM”, the inhibition was 3.4% (inactive).

Take `C#CCOCCOCCOCCNc1nc(N2CCN(C(=O)[C@H]([C@@H](C)CC)n3cc([C@@H](N)CC(C)C)nn3)CC2)nc(N2CCN(C(=O)[C@H](CCCCN)n3cc([C@@H](N)CO)nn3)CC2)n1`: under “at 20 µM”, the inhibition is -1.1% (inactive).

As to `O=C(Nc1nccs1)c1cc(S(=O)(=O)N2CCCCC2)ccc1Cl`, the inhibition (at 20 µM) was -1.5% (inactive).

Take `CCCC(=O)n1nc(-c2ccccc2)nc1SC`: where the note is “at 20 µM”, the inhibition is 3.2% (inactive).

`Cc1ccc([N+](=O)[O-])cc1S(=O)(=O)Nc1ccc(C(=O)N(C)C)cc1`: the inhibition (at 20 µM) was -0.4% (inactive).

For the compound `CC(C)NC(=O)CSc1nnc(-c2ccc(S(=O)(=O)N3CCCC3)cc2)n1CC1CCCO1` (stereo not drawn), the inhibition (at 20 µM) was -1.1% (inactive).

For `Oc1c(Br)cc(/C=N/n2c(-c3ccccc3)n[nH]c2=S)c(Br)c1O`, the inhibition (at 20 µM) is 63.4% (active).

Regarding `COc1ccc(/C=c2\s/c(=C/C(=O)c3ccc(C)cc3)[nH]c2=O)c(OC)c1`, under “at 20 µM”, the inhibition was 47.8% (inactive).

For the compound `Cc1cc[n+](-c2[nH]c(=O)sc2/C=N/N=C(\[O-])c2ccccc2)cc1C`, the inhibition is 116% (active) (at 20 µM) and 93.6% under setting [1].

Regarding `COC1OC(COC(=O)c2ccccc2)C(OC(=O)c2ccccc2)C1OC(=O)c1ccccc1` (stereo not drawn), for the setting “at 20 µM”, the inhibition is -0.6% (inactive).

Take `COc1ccc(CC(NC(C)=O)C(=O)N2CCN(C(=O)N(C(C)C)C(C)C)CC2)cc1` (stereo not drawn): the inhibition (at 20 µM) was -0.1% (inactive).

For `S=c1[nH]nc(-c2ccco2)n1/N=C/C=C/c1ccccc1`, the inhibition (at 20 µM) was 3.2% (inactive).

Take `COc1ccc(OC)c(CN2CCN(S(=O)(=O)c3ccc(NC(C)=O)cc3)CC2)c1`: the inhibition (at 20 µM) was -1.6% (inactive).

By inhibition is commonly meant the drop in the measured response relative to a control, in per cent.
